NOD2 RIPK2 PPI: inhibitors of human NOD2-RIPK2 interaction | O43353 | CHO BLA complementation NOD2-RIPK2, CCF4 ratio | inhibition, % at 4.98 µM | 0.38% of 360,000 active | AID 624267; in the data active = inhibition above about 21%;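 also: 0% = vehicle only and 100% = reference blocker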
NTR1 agonist: NTR1 (human) agonism. P30989. NTR1-U2OS beta-arrestin-GFP spot imaging, agonist mode. activation, % at 20 µM. 0.17% of 330,000 active;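 active = activation at or above 40% of the spot to cytoplasm intensity ratio, with at least 20 cells analyzed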;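 also: 0% = DMSO without peptide and 100% = 100 nM NTR1 peptide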
Beta2AR agonist: activates human beta-2 adrenergic receptor causing internalization; Am2.2-beta2AR cells, FAP receptor internalization, flow cytometry; 0.43% of 340,000 active; P07550; AID 504454; response, % (test concentration not listed);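 active = response above a set limit, near 3 SD of response in nonfluorescent compounds, cut at about 42% in these data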
TLR4 MyD88 comp: blocks binding of human TLR4 to MyD88; inhibition, % at 8.4 µM; HeLa CL3-4 TLR4/MyD88 BLA complementation, FRET ratio; 0.18% of 200,000 active; O00206+Q99836; in the data active = inhibition above about 25%;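 also: 0% = vehicle and 100% = reference inhibitor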
TLR9-MyD88 block: blocks human TLR9 binding to MyD88 | Q9NR96+Q99836 | CHO BLA complementation TLR9-MyD88, CCF4 FRET ratio | inhibition, % at 4.98 µM | 0.21% of 340,000 active;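 active = inhibition above the mean over all tested compounds plus 3 SD, cut at about 21% in these data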;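 also: 0% = DMSO only wells and 100% = clavulanate BLA inhibitor control wells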
ABHD5 PLIN5 PPI: ABHD5-PLIN5 protein interaction inhibition; Q00G26+Q8WTS1; Split G. princeps luciferase complementation, luminescence, 4 h; inhibition, % at 4 µM; 0.78% of 360,000 active; AID 602281;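 active = inhibition above the mean inhibition across every tested compound plus 3 SD, cut at about 22% in these data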;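 also: 0% = DMSO only wells and the 100% control is not disclosed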
ABHD5 PLIN5 conf: ABHD5-PLIN5 interaction inhibition, confirmed; shares compounds with ABHD5 PLIN5 PPI; biochemical ABHD5-PLIN5 interaction, luminescence; inhibition, % at 4 µM; 67% of 2,200 active; AID 651612; in the data active = inhibition above about 23%;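 also: 0% = DMSO vehicle wells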
HNF4 split-luc: counter-screen for ABHD5-PLIN5 inhibitors: HNF4 split-luciferase | shares compounds with ABHD5 PLIN5 PPI | HNF4 dimerization, luminescence, biochemical | inhibition, % at 4 µM | 77% of 2,200 active | AID 651674;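 active = mean inhibition across replicate wells exceeding the computed hit threshold, cut at about 13% in these data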;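 also: light from luciferase halves that rejoin when HNF4 fusion proteins dimerize; 0% = DMSO only wells and the 100% control is not given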
Target sequence (P41235 whole entry, looked up, the tested form may be a part): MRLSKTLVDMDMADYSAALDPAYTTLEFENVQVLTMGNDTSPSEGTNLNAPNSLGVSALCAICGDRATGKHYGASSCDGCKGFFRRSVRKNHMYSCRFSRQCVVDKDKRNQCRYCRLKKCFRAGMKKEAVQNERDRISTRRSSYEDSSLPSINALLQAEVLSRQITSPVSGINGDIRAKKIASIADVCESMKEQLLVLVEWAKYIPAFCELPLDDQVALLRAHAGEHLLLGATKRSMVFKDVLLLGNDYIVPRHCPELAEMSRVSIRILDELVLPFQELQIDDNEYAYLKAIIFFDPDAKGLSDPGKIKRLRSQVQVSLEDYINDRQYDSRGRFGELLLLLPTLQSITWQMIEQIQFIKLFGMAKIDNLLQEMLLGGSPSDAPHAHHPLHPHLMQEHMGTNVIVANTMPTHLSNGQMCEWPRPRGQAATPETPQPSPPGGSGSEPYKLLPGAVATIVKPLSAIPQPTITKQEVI
The depositor's hits bear a star; / = no result given. In the library only some 1.5% were active in any assay of this set; here they are far more common.

SMILES	NOD2 RIPK2 PPI	NTR1 agonist	Beta2AR agonist	TLR4 MyD88 comp	TLR9-MyD88 block	ABHD5 PLIN5 PPI	ABHD5 PLIN5 conf	HNF4 split-luc
CC(C)c1ccc(C(=O)NCCCN2CCOCC2)cc1	-1	1	2	/	3	1	/	/
COc1cccc(NC(=O)CN2C(=O)NC3(CCCc4ccccc43)C2=O)c1 (centres undefined)	-8	-2	4	/	6	92*	4	2
Cc1occc1C(=O)N/N=C/c1ccc(N(C)C)cc1	-10	0	-4	/	6	2	/	/
COc1ccc(-c2noc(CCC(=O)NC3CCCCCC3)n2)cc1OC	-11	/	/	/	-22	1	/	/
CCOC(=O)C1=CCN(S(=O)(=O)c2ccccc2Cl)C1c1cccc(F)c1 (centres undefined)	-3	/	/	/	/	-1	/	/
COCCOC(=O)c1c(C)nc(SCC(=O)Nc2ccc(OC)cc2)c(C#N)c1-c1ccco1	-1	2	-4	9	-5	6	/	/
COc1ccc(C(c2nnnn2-c2c(C)cccc2C)N2CCN(C/C=C/c3ccccc3)CC2)cc1 (centres undefined)	-5	/	/	/	/	-2	/	/
Cc1cccc(C)c1NC(=O)C(C1CC1)n1c(=O)c(-c2ccco2)nc2ccccc21 (centres undefined)	-3	/	/	/	/	61*	43*	25*
CCc1c(-c2cccc(Br)c2)ncn1Cc1cccc(-c2ccccc2)c1	-7	/	/	/	/	-12	/	/
COC(=O)c1ccc2nc(C3CCCCC3)c(Cc3ccccc3C(F)(F)F)n2c1	-15	/	/	/	/	-2	/	/
CSc1nc(O)c(C(c2cccc([N+](=O)[O-])c2)c2c(O)nc(SC)[nH]c2=O)c(=O)[nH]1	-7	1	-2	-10	3	25*	1	18*
Cc1ccc(S(=O)(=O)Oc2ccccc2/C=N/N=C(N)N)cc1	-6	2	2	-2	-4	8	/	/
O=C(NCc1ccccc1)C(c1ccc(C(F)(F)F)cc1)n1c(=O)c(-c2ccco2)nc2ccccc21 (centres undefined)	-24	/	/	/	/	74*	95*	44*
C[C@@H]1O[C@H](C2CC2)Cc2[nH]c(=S)[nH]c(=O)c21	-3	/	/	/	/	-13	/	/
CSc1nc(O)c(C(c2ccc(O)cc2)c2c(O)nc(SC)[nH]c2=O)c(=O)[nH]1	-3	1	-2	/	-7	50*	83*	81*
Nc1nc(SCc2ccc(Br)cc2)c2ncn(C3OC(CO)C(O)C3O)c2n1 (centres undefined)	-7	/	-5	/	-13	3	/	/
O=C(CSc1nnc(-c2cccnc2)n1Cc1ccco1)c1ccc2ccccc2c1	-10	7	-10	1	1	65*	53*	76*
CCc1ccc([C@@H]2CC(=O)[C@@H]3CN(S(=O)(=O)c4ccccc4)[C@H](c4ccc(OC)cc4)C[C@@H]3N2S(=O)(=O)c2ccc(C)cc2)cc1	-12	/	/	/	/	-2	/	/
COc1ccc(OCC(O)CN2CCC(CN3C(=O)c4cccc5cccc(c45)C3=O)CC2)cc1 (centres undefined)	5	2	14	/	-1	25*	6	3
Cc1cc(-c2csc(N)n2)c(C)n1C	-10	0	3	-11	3	-2	/	/
COc1ccc(C(=O)CC(=O)c2ccc(C(C)(C)C)cc2)cc1	6	/	3	/	-5	-2	/	/
Cc1cccc(C)c1N1C(=O)c2ccccc2NC(=O)C1C(=O)NCCc1ccccc1F (centres undefined)	-9	/	/	/	/	0	/	/
COc1ccccc1/C=C/C(=O)c1ccc(Cl)cc1	6	8	0	1	3	27*	69*	49*
O=C(CSc1c2c(nc3cc(Cl)ccc13)CCCC2)NCCCN1CCOCC1	8	0	-7	5	-4	20	/	/
O=C(O)c1ccc2nc(-c3ccco3)c(-c3ccco3)nc2c1	-4	1	-1	2	6	27*	82*	94*
CCCCn1c(=O)n(CC(=O)Nc2ccc(C)c(Cl)c2)c(=O)c2c1ncn2Cc1ccco1	12	0	3	-6	-3	36*	26*	9
COC(=O)c1ccc2nc(-c3ccco3)c(Cc3cccc(F)c3)n2c1	7	/	/	/	/	57*	48*	83*

High-throughput results as filed in PubChem BioAssay.
